Results as given in PubChem BioAssay AID1159580 (chemical genetic matrix, 2015).
In all, about 5,500 compounds went through this assay and about 2,000 (36%) were called active. Roughly 18% stayed inconclusive and do not appear here. Cut-off read from the data, not from the text of the source: active = normalized growth mostly below about 0.91 (no sharp cut-off); inconclusive = no clear call, values can overlap the other calls; inactive = mostly above about 0.92. The list shows a part of the results.

Assay: chemical genetic growth profiling, strain panel (AID 1159580);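 note: tested at 20 µM; growth read once vehicle control cultures reached saturation at 30 °C; 1 = growth at the plate median or of vehicle wells; lower values mean less growth of the strain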
Settings: growth OD

Measured: normalized growth

Cc1ncc([N+](=O)[O-])n1CCO
inactive: S. cerevisiae deletion strains, locus YJR075W, strain HOC1, hits give low values 1.01 | S. cerevisiae deletion strains, locus YKL009W, strain mrt4, hits give low values 0.969 | S. cerevisiae deletion strains, locus YKL068W, hits give low values 0.99 | S. cerevisiae deletion strains, locus YKL085W, strain MDH1 (second series), hits give low values 0.985 | S. cerevisiae deletion strains, locus YKL085W, strain MDH1, hits give low values 0.985 | S. cerevisiae deletion strains, locus YKL160W, strain elf1, hits give low values 0.955 | S. cerevisiae deletion strains, locus YKL190W, strain CNB1, hits give low values 0.99 | S. cerevisiae deletion strains, locus YKR001C, strain vps1, hits give low values 1 | S. cerevisiae deletion strains, locus YKR026C, strain gcn3, hits give low values 0.984 | S. cerevisiae deletion strains, locus YKR091W, strain srl3, hits give low values 0.962 | S. cerevisiae deletion strains, locus YLL001W, strain dnm1, hits give low values 0.926 | S. cerevisiae deletion strains, locus YLL026W, hits give low values 0.977 | S. cerevisiae deletion strains, locus YLL041C, strain sdh2, hits give low values 0.98 | S. cerevisiae deletion strains, locus YLR027C, strain aat2, hits give low values 0.98 | S. cerevisiae deletion strains, locus YLR039C, strain RIC1, hits give low values 0.972 | S. cerevisiae deletion strains, locus YLR058C, strain SHM2, hits give low values 0.97 | S. cerevisiae deletion strains, locus YLR102C, strain apc9, hits give low values 0.991 | S. cerevisiae deletion strains, locus YLR113W, strain HOG1, hits give low values 1.05 | S. cerevisiae deletion strains, locus YLR221C, strain rsa3, hits give low values 0.941 | S. cerevisiae deletion strains, locus YLR258W, strain gsy2, hits give low values 0.988 | S. cerevisiae deletion strains, locus YLR262C, strain YPT6 (second series), hits give low values 0.964 | S. cerevisiae deletion strains, locus YLR262C, strain YPT6, hits give low values 0.907 | S. cerevisiae deletion strains, locus YLR268W, strain sec22, hits give low values 1.08 | S. cerevisiae deletion strains, locus YLR320W, strain mms22, hits give low values 0.948 | S. cerevisiae deletion strains, locus YLR330W, strain CHS5, hits give low values 0.987 | S. cerevisiae deletion strains, locus YLR342W, strain FKS1 (second series), hits give low values 0.982 | S. cerevisiae deletion strains, locus YLR342W, strain FKS1, hits give low values 0.978 | S. cerevisiae deletion strains, locus YLR357W, strain rsc2, hits give low values 0.973 | S. cerevisiae deletion strains, locus YLR370C, strain arc18, hits give low values 0.972 | S. cerevisiae deletion strains, locus YLR371W, strain rom2, hits give low values 0.975 | S. cerevisiae deletion strains, locus YLR384C, strain iki3, hits give low values 0.982 | S. cerevisiae deletion strains, locus YLR418C, strain cdc73, hits give low values 0.991 | S. cerevisiae deletion strains, locus YML016C, strain PPZ1, hits give low values 0.986 | S. cerevisiae deletion strains, locus YML032C, strain rad52, hits give low values 1.01 | S. cerevisiae deletion strains, locus YML120C, strain ndi1, hits give low values 0.942 | S. cerevisiae deletion strains, locus YML124C, strain tub3, hits give low values 0.984 | S. cerevisiae deletion strains, locus YMR058W, strain fet3, hits give low values 0.983 | S. cerevisiae deletion strains, locus YMR078C, strain ctf18, hits give low values 0.976 | S. cerevisiae deletion strains, locus YMR125W, strain sto1, hits give low values 0.958 | S. cerevisiae deletion strains, locus YMR129W, hits give low values 0.98 | S. cerevisiae deletion strains, locus YMR205C, strain PFK2, hits give low values 0.936 | S. cerevisiae deletion strains, locus YMR223W, strain ubp8, hits give low values 0.952 | S. cerevisiae deletion strains, locus YMR231W, strain pep5, hits give low values 0.986 | S. cerevisiae deletion strains, locus YMR263W, strain SAP30, hits give low values 0.995 | S. cerevisiae deletion strains, locus YMR307W, strain GAS1, hits give low values 0.976 | S. cerevisiae deletion strains, locus YNL067W, strain RPL9B, hits give low values 0.994 | S. cerevisiae deletion strains, locus YNL071W, strain lat1, hits give low values 0.978 | S. cerevisiae deletion strains, locus YNL128W, strain TEP1, hits give low values 0.951 | S. cerevisiae deletion strains, locus YNL153C, strain GIM3, hits give low values 1.01 | S. cerevisiae deletion strains, locus YNL183C, strain NPR1, hits give low values 1.03 | S. cerevisiae deletion strains, locus YNL209W, strain ssb2, hits give low values 0.974 | S. cerevisiae deletion strains, locus YNL233W, strain BNI4, hits give low values 1.02 | S. cerevisiae deletion strains, locus YNL248C, strain rpa49, hits give low values 0.981 | S. cerevisiae deletion strains, locus YNL250W, strain rad50, hits give low values 0.975 | S. cerevisiae deletion strains, locus YNL271C, strain bni1, hits give low values 0.989 | S. cerevisiae deletion strains, locus YNL298W, strain CLA4, hits give low values 0.992 | S. cerevisiae deletion strains, locus YNL307C, strain MCK1, hits give low values 0.989 | S. cerevisiae deletion strains, locus YNL322C, strain KRE1 (second series), hits give low values 0.974 | S. cerevisiae deletion strains, locus YNL322C, strain KRE1, hits give low values 0.986 | S. cerevisiae deletion strains, locus YNR049C, strain mso1, hits give low values 0.96 | S. cerevisiae deletion strains, locus YNR052C, strain pop2, hits give low values 0.989 | S. cerevisiae deletion strains, locus YOL006C, strain TOP1, hits give low values 1 | S. cerevisiae deletion strains, locus YOL012C, strain htz1 0.99 | S. cerevisiae deletion strains, locus YOL147C, strain pex11, hits give low values 0.986 | S. cerevisiae deletion strains, locus YOR001W, strain rrp6, hits give low values 1 | S. cerevisiae deletion strains, locus YOR061W, strain CKA2, hits give low values 0.967 | S. cerevisiae deletion strains, locus YOR069W, strain VPS5, hits give low values 0.989 | S. cerevisiae deletion strains, locus YOR070C, strain gyp1, hits give low values 0.987 | S. cerevisiae deletion strains, locus YOR080W, strain dia2, hits give low values 0.977 | S. cerevisiae deletion strains, locus YOR083W, strain WHI5, hits give low values 0.954 | S. cerevisiae deletion strains, locus YOR106W, strain vam3, hits give low values 0.937 | S. cerevisiae deletion strains, locus YOR136W, strain idh2, hits give low values 0.984 | S. cerevisiae deletion strains, locus YOR144C, strain elg1, hits give low values 0.989 | S. cerevisiae deletion strains, locus YOR184W, strain ser1, hits give low values 0.998 | S. cerevisiae deletion strains, locus YOR231W, strain MKK1, hits give low values 1.06 | S. cerevisiae deletion strains, locus YOR265W, strain rbl2, hits give low values 0.985 | S. cerevisiae deletion strains, locus YOR270C, strain vph1, hits give low values 0.958 | S. cerevisiae deletion strains, locus YOR290C, strain snf2, hits give low values 0.91 | S. cerevisiae deletion strains, locus YOR316C, strain cot1, hits give low values 0.992 | S. cerevisiae deletion strains, locus YPL051W, strain arl3, hits give low values 0.978 | S. cerevisiae deletion strains, locus YPL055C, strain LGE1, hits give low values 0.974 | S. cerevisiae deletion strains, locus YPL078C, strain atp4, hits give low values 0.959 | S. cerevisiae deletion strains, locus YPL106C, strain sse1, hits give low values 0.943 | S. cerevisiae deletion strains, locus YPL240C, strain hsp82, hits give low values 0.983 | S. cerevisiae deletion strains, locus YPL241C, strain CIN2, hits give low values 0.982 | S. cerevisiae deletion strains, locus YPL256C, strain CLN2, hits give low values 1.1 | S. cerevisiae deletion strains, locus YPR119W, strain clb2, hits give low values 0.992 | S. cerevisiae deletion strains, locus YPR141C, strain kar3, hits give low values 0.982 | S. cerevisiae deletion strains, locus YPR163C, strain tif3, hits give low values 0.987 | S. cerevisiae deletion strains, locus YPR167C, strain met16, hits give low values 0.998 | S. cerevisiae deletion strains, strain wtn01, hits give low values 1.02 | S. cerevisiae strains, strain wild type, hits give low values 0.98
